Assay outcomes: PubChem, several laboratories
MMP-13 inhibitor – human MMP13 inhibitors, primary screen, biochemical, FRET peptide cleavage | Collagenase 3 (Homo sapiens), P45452 | MMP-13 fTHP FRET cleavage, Mca fluorescence | inhibition, % at 4 µM | 0.07% of 65,000 active;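 active means inhibition above the mean of compound-free control plate wells plus 3 SD, cut at about 14% in these data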;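 further: 0% = DMSO wells and 100% = wells with reference MMP-13 inhibitor after basal subtraction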
ROCK2 inh – inhibitors of human ROCK2 kinase, primary screen, biochemical, high-throughput, luminescence; inhibition, % at 6 µM; purified ROCK2, Kinase-Glo ATP depletion luminescence; 0.35% of 60,000 active;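 active means inhibition above the screen-wide mean inhibition plus 3 SD, cut at about 18% in these data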;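 further: plate controls were DMSO wells for no effect and Y-27632 control wells after no-enzyme background subtraction for full effect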
Target sequence (O75116 whole entry, looked up): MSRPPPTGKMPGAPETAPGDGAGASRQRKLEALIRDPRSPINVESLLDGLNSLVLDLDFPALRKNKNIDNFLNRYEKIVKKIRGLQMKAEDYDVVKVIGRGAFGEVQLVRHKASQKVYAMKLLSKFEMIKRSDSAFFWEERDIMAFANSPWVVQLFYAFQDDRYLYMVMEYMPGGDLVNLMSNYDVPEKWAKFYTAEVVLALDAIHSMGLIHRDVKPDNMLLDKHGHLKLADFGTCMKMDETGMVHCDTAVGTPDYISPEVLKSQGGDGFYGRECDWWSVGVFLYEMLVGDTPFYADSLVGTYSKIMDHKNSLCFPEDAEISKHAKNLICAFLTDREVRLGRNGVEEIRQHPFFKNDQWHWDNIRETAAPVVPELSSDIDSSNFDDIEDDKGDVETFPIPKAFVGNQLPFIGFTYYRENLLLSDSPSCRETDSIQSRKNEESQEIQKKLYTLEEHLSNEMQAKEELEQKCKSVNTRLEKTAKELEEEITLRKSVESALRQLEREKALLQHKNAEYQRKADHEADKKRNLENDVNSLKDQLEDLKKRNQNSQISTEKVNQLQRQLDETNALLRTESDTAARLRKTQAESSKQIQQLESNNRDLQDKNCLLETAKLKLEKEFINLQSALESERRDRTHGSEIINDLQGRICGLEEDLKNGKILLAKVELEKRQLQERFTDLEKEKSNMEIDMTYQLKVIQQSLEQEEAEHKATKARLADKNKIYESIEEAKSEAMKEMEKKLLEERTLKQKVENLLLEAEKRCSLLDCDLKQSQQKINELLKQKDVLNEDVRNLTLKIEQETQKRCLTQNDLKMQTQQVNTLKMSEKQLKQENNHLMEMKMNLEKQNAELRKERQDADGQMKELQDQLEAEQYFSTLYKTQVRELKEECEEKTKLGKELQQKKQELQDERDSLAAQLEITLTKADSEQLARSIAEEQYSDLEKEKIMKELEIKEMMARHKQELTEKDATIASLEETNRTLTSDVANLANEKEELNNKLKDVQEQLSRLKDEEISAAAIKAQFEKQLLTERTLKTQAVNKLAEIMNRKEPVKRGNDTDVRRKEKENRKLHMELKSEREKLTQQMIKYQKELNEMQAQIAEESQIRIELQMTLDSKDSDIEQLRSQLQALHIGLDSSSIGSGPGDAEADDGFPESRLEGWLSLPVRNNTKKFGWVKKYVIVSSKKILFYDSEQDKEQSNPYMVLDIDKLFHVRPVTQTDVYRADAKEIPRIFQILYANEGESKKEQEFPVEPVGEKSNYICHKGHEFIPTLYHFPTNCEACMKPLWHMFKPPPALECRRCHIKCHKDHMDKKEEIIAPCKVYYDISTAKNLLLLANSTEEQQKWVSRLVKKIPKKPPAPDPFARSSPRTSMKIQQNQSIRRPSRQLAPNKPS
mHtt clearance – clearance of mutant huntingtin inclusions, primary screen, imaging, HeLa Exon1htt(103Q)mCFP, confocal imaging; aggregate imaging; zero = plate's median compound well; 0.42% of 47,000 active; inhibition, % at 1.5 µM; AID 853, 2007;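 active means inhibition of aggregate fluorescence above about 70%, also judged a hit by eye on the cell image, limit read from the data, passing the limit was not always enough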;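 further: cells exposed to compound for three days before fixation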
SKBR3 24h inh – SK-BR-3 proliferation inhibitors, primary screen, cell-based, human, 24 h | 0.47% of 41,000 active | SK-BR-3 viability, CellTiter-Glo ATP luminescence; stronger effect = lower value | viability, % at 10 µM;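 active means viability at or below the median of all test compounds minus 3 SD, in both replicates if run twice, cut at about 45% in these data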;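 further: 100% = median untreated cell wells and 0% = median positive control drug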
Hsp90 block – tumor Hsp90 inhibitors, primary screen, cell lysate, fluorescence polarization, NCI-N417 lysate. Heat shock protein HSP 90-alpha (Homo sapiens), P07900. AID 429, 2006. Cy3B-geldanamycin FP displacement. inhibition, % at 30 µM. 0.35% of 64,000 active;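 active means inhibition above 50%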;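 further: 0% = tracer plus lysate wells and 100% = tracer alone without lysate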
PKA inh – inhibitors of human PKA kinase activity, primary screen, biochemical, ATP-depletion luminescence, Kemptide substrate; cAMP-dependent protein kinase catalytic subunit alpha (Homo sapiens), P17612; PKA Kemptide phosphorylation, Kinase-Glo ATP luminescence; inhibition, % at 6 µM; 0.1% of 65,000 active; AID 524, 2006;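 active means inhibition above the screen-wide mean inhibition plus 3 SD, cut at about 21% in these data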
* hit, by the source's call; . = no result given. Only some compounds are listed: those with a hit (about 0.97% of all), similar ones and a draw of the others.

SMILES	MMP-13 inhibitor	ROCK2 inh	mHtt clearance	SKBR3 24h inh	Hsp90 block	PKA inh
CC(O)C(C)OC(=O)[C@@H]1C[C@@H]2c3cccc4c3c(cn4C(C)C)C[C@H]2N(C)C1 (stereo not given in full)	.	.	.	.	-1	.
N#CC(C#N)=Cc1ccc(O)c(O)c1	.	.	.	.	63*	.
C[C@]12CC[C@H]3[C@@H](CCC4C[C@H](O)CC[C@@]43C)[C@@H]1CC[C@@H]2O (stereo not given in full)	.	.	.	.	-2	.
COc1ccc(CCNC(=O)c2c(N)n(CCN3CCOCC3)c3nc4ccccc4nc23)cc1	-82	-1	19	120	-2	0
N#CC(=Cc1ccc(O)c(O)c1)C(N)=S	.	.	.	.	52*	.
O=C1NC(=O)C(CCc2ccncc2)(C2CCCCC2)C(=O)N1	52*	0	.	101	0	-1
Cc1nccc2c1[nH]c1ccccc12	.	.	.	.	-2	.
CCCCCCCCCCCCCC(=O)O[C@@H]1[C@@H](C)[C@@]2(O)[C@@H](C=C(CO)C[C@@]3(O)C(=O)C(C)=C[C@@H]23)C2C(C)(C)[C@@]21OC(C)=O (stereo not given in full)	.	.	.	.	-2	.
CN1CCC23CCCC[C@H]2C1Cc1ccc(O)cc13 (stereo not given in full)	.	.	.	.	-4	.
C=CCn1c(O)c(C(C)=NCc2cc(OC)cc(OC)c2)c(=O)[nH]c1=O	1	1	.	38*	1	6
CCN1CCN(Cc2nnnn2C(C)(C)C)CC1	-4	21*	.	90	-4	66*
O=C(NC1(C(F)(F)F)Oc2ccc(Cl)cc2O1)N1CCC2(CC1)OCCO2 (stereo not given)	5	.	.	65	64*	5
Cc1c2ccncc2c(C)c2c1[nH]c1ccccc12	-216	46*	.	97	0	46*
Nc1c(C(=O)NCCc2ccccc2)c2nc3ccccc3nc2n1CCN1CCOCC1	-108	-8	-23	2.9*	-4	-10
CC(C)(C)c1cc(C=C(C#N)C#N)cc(C(C)(C)C)c1O	.	.	.	.	5	.
CCN1C[C@]2(C)CC[C@H](O)[C@@]34C5C[C@@H]6[C@@H](OC)C[C@@](O)(C5[C@H]6O)[C@@H](CC23)C14 (stereo not given in full)	.	.	.	.	-4	.
C[C@H]1CCCC(=O)CCCCCc2cc(O)cc(O)c2C(=O)O1	1	3	.	101	88*	4
CN1C[C@@H](CS(=O)(=O)N(C)C)C[C@@H]2c3cccc4c3c(cn4C)C[C@H]21	.	.	.	.	-3	.
Cn1ncnc2c(=O)n(C)c(=O)nc1-2	5	67*	.	5.5*	91*	1
O=C(NC1(C(F)(F)F)Oc2ccccc2O1)N1CCC2(CC1)OCCO2	2	.	.	96	.	4
CC(C)N1CC=C(c2c[nH]c3ccccc23)CC1	-3	0	-1	.	-6	0
COc1cc(C=C(C#N)C#N)cc(O)c1O	.	.	.	.	69*	.
N[C@@H](Cn1cc(I)c(=O)[nH]c1=O)C(=O)O	.	.	.	.	3	.
c1ccc2c(c1)[nH]c1cnccc12	-106	24*	.	95	-1	-2
CN(C)[C@@H]1C(=O)C(C(N)=O)=C(O)[C@@]2(O)C(=O)C3=C(O)c4c(O)cccc4[C@@](C)(O)[C@H]3C[C@@H]12	1	0	.	98	72*	0
N[C@@H](Cn1ccc(=O)[nH]c1=O)C(=O)O	.	.	.	.	2	.
N=C(N)c1c(O)n(C2CCCCC2)c(=O)n(C2CCCCC2)c1=O	-3	8	.	2.8*	0	8
Cc1[nH]c2ccccc2c1/C=N/O	1	3	8	116	-7	1
C1=C(c2c[nH]c3ccccc23)CCNC1	-7	28*	-245	.	-2	21*
CCN1CCN(Cc2ccc(C)cc2)CC1	-9	3	.	.	2	0
